Many of the other results were omitted from the sample, so hits are more common in it than they were.
LmPK inhibitor: inhibitors of Leishmania mexicana pyruvate kinase. Potency, µM (series often up to 57.5 µM), for inactives: top-dose activity change, negative = inhibition, hits mostly inhibitors. 290,000 compounds, 0.37% hits. AID 1721. purified LmPK, Kinase-Glo ATP luminescence, 1 h; note: potency is the fitted concentration of half-maximal effect; % is set by controls: 0 for no effect and ±100 for the full control effect
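qHTS format; LmPK 0.1 nM; substrates PEP 0.5 mM and ADP 0.1 mM. One-hour room-temperature incubation, then coupled luciferase luminescence; 0.5 nM enzyme wells mark activation.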
FBPA Giardia inh: blocks Giardia fructose-bisphosphate aldolase activity; purified Giardia FBPA; 290,000 compounds, 0.71% hits; AID 2451; Potency, µM (series often up to 59.6 µM), without a hit: at the highest dose activity, negative = inhibition, usual class: inhibitors; note: potency is the fitted concentration of half-maximal effect; % is set by controls: 0 for no effect and ±100 for the full control effect; nearly all actives have a fitted effect of over 55% in size
Target sequence (A8B2U2 whole entry, looked up): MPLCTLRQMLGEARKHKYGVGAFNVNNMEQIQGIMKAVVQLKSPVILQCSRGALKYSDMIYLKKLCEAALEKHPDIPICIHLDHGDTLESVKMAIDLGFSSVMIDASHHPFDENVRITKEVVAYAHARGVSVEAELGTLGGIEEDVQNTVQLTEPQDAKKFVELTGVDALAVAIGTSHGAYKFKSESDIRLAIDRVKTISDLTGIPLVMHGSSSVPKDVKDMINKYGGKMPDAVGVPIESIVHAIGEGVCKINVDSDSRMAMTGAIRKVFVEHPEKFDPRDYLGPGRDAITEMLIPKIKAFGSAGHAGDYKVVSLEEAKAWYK
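40 nM FBPA preincubated 10 min at RT with compound (up to 57.5 uM final), then substrate plus GAPDH/TPI/NAD/arsenate coupling and diaphorase/resazurin added. Fluorescence read after 20 min at RT, 525/598 nm.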
Sm TGR inh: S. mansoni TGR enzyme inhibition; Q962Y6; purified TGR, DTNB reduction, TNB absorbance 405 nm; Potency, µM (titrated, usually from 114 µM), for inactives: top-dose activity change, negative = inhibition, most hits filed as inhibitors; 360,000 compounds, 3% hits; note: potency is the fitted concentration of half-maximal effect; % is set by controls: 0 for no effect and ±100 for the full control effect; nearly all actives have a fitted effect of over 60% in size
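TGR 20 nM + NADPH 100 uM (dispensed conc.), cpd preinc 15 min RT; start with NADPH (500 uM addition) then DTNB (15 mM addition). Kinetic TNB absorbance, 405 nm filter. Four-parameter Hill fit across titration.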
Shiga inhibitor: blocks Shiga toxin action in Vero cells. Vero cells, Shiga toxin protein synthesis inhibition reporter. inhibition, % at 38.7 µM. 290,000 compounds, 9.2% hits; in the data active = inhibition mostly above about 28%, no sharp cut-off; inactive = mostly below about 43%; note: 0% is about no effect
CHX counter: counter-screen hit for Shiga toxin inhibitors, cycloheximide; max response, %; cell reporter, cycloheximide protein synthesis inhibition counterscreen; AID 2314; 300,000 compounds, 12% hits; in the data active = max response mostly above about 13%, no sharp cut-off; inactive = mostly below about 14%; note: read at 38.3 µM for the half of the compounds with a filed dose; 0% is about no effect
Tb PYK inh: T. brucei pyruvate kinase inhibition; Q57TT1; TbPYK enzyme, Kinase-Glo Plus ATP luminescence, 45 min; Potency, µM (top dose mostly 76.8 µM), without a hit: top-dose activity, negative = inhibition, actives largely listed as inhibitors; 410,000 compounds, 0.12% hits; AID 624173; note: potency is the fitted concentration of half-maximal effect; % is set by controls: 0 for no effect and ±100 for the full control effect; nearly all actives have a fitted effect of over 50% in size
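Glycolytic pyruvate kinase of T. brucei was incubated with substrate, test compound and 130 uM ADP for 45 minutes at room temperature. Luminescent Kinase-Glo Plus signal was measured after 10 minutes.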
Numbers without * were called inactive; ? = inconclusive; . = no result given; [ ] = remark or other dose. Unless noted, calls come from the whole dose curve; as a rule, active = well fitted curve in the direction sought with a large enough effect; inconclusive = small, poorly fitted or top-dose-only effect, or another doubt; inactive = no such curve, though single readings can be large; an effect the other way counts as inactive or inconclusive.

SMILES	LmPK inhibitor	FBPA Giardia inh	Sm TGR inh	Shiga inhibitor	CHX counter	Tb PYK inh
CC(C)c1nc(C#N)c(NN)o1	-2%	?	14%	116*	49*	1%
CCCN(CCC)c1ncnc2c1cnn2-c1ccc(OC)cc1	-8%	1%	-17%	66*	30*	10%
CCCCN1C(=O)/C(=C2\SC(N3CCOCC3)=NC2=O)c2ccccc21	4%	-1%	4%	99*	28*	-4%
O=C(COC(=O)c1ccc(O)cc1)NCCC1=CCCCC1	6%	9%	-8%	5	8	-3%
O=S(=O)(c1cccs1)N1CCCc2cccc(O)c21	2%	?	-18%	80*	54*	-5%
O=C(O)CCSc1nnc(-c2ccc(Cl)cc2Cl)o1	.	.	-5%	.	.	4%
CC1CCC(=NNC(=O)Cc2ccccc2)CC1 (stereo not drawn)	2%	0%	4%	9	14*	-2%
O=C(Oc1cccc(NC(=O)c2ccco2)c1)c1cccc(S(=O)(=O)N2CCCC2)c1	-5%	0%	1%	25	18*	-8%
O=C(Nc1sc2c(c1C(=O)O)CCCC2)c1ccc(Cl)cc1	0%	?	-16%	29	19*	1%
O=S(=O)(c1ccc(Cl)cc1)c1cc(O)ccc1O	-18%	-10%	11µM*	22	-3	-11%
Cc1cccc(CS(=O)(=O)Cc2ccc(C(=O)NC3CCCC3)o2)c1	-5%	3%	-30%	21	14	-2%
C[C@H]1COC(=O)[C@H]2CCCN2C(=O)[C@@H](C)COC(=O)[C@H]2CCCN2C1=O	.	2%[12.9 µM]	.	.	.	.
CC(C)Nc1ccc(-c2nc(-c3ccncc3)no2)cc1[N+](=O)[O-]	.	.	-1%	.	.	1%
O=C(Nc1ccccc1)C1=C[C@H](c2csc3ccccc23)C[C@H](OCCCCO)O1	4%	-8%	-23%	6	12*	0%
O=C(O)Cc1sc(-c2ccccc2Cl)nc1-c1ccccc1	-13%	?	-3%	-7	4	-5%
N/C(=N\OC(=O)c1ccc(Cl)cc1Cl)c1ccncc1	-13%	3%	-4%	82*	30*	0%
S=c1[nH]nc(Cc2ccccc2)n1-c1ccccc1	?	3%	-6%	-7	-2	?
[O-]/[N+](=C\c1ccncc1)c1ccc(Br)cc1	-1%	-18%	?	39	17*	-23%
Nc1ccccc1C(=O)NNC(=O)C(=O)/C=C(\O)c1ccccc1	1%	-3%	-32%	53*	33*	3%
O=C(O)c1ccc(Cl)c(S(=O)(=O)Nc2ccc(OCc3ccccc3)cc2)c1	5%	-1%	-1%	62*	23*	-3%
O=C(Nc1ccccc1)c1ccn[nH]1	-17%	.	-1%	94*	38*	-10%
Cc1cccnc1NC(=O)Nc1ccccc1	-2%	1%	9%	49*	27*	0%
C=C(C)C(O)/C=C/c1ccccc1OC (stereo not drawn)	.	1%[12.9 µM]	.	.	.	.
Cc1cc(C(=O)OCc2nc3ccccc3s2)c(C)o1	-4%	15%	0%	105*	53*	-7%
Cc1cc2c(s1)c1c(C)nn(Cc3ccccc3F)c(=O)c1n2C	.	.	-5%	.	.	.
SMILES	LmPK inhibitor	FBPA Giardia inh	Sm TGR inh	Shiga inhibitor	CHX counter	Tb PYK inh
COc1ccc(NC(C)c2ccccc2)cc1 (stereo not drawn)	1%	-19%	?	84*	35*	-19%
CC(CN1CCCCC1)OC(=O)c1ccco1 (stereo not drawn)	0%	-18%	-6%	-2	-7	3%
S=C(Nc1ccc(Cl)cc1)NC1CCCCC1	11%	0%	-4%	68*	41*	-1%
CC(C)n1cc(/C=N/Nc2ccc(Cl)c(C(=O)O)c2)c2ccccc21	-2%	-4%	-21%	.	49*	.
CN1C(=O)CC(Nc2cccc3cccc(N)c23)C1=O (stereo not drawn)	4%	?	32µM*	-3	-7	-4%
Cc1ccccc1C(=O)NCCNC(=O)c1ccccn1	1%	-1%	-2%	14	-4	1%
O=C(NCC(=O)c1ccccc1)OCc1ccc([N+](=O)[O-])cc1	-1%	0%	0%	.	30*	-14%
COc1cc2c(cc1O)C(Cc1ccc(O)cc1)[N+](C)(C)CC2 (stereo not drawn)	.	1%	.	.	.	.
N/C(=N\S(=O)(=O)c1ccccc1)c1ccc([N+](=O)[O-])cc1	2%	3%	13µM*	-7	-5	-7%
O=C(/C=C/c1ccco1)Nc1ccccc1C(=O)O	?	?	18µM*	99	36	?
O=C(COC(=O)c1ccccc1NC(=O)c1ccco1)NCC1CCCCC1	1%	-1%	-11%	18	0	-2%
Cc1c(C(=O)Nc2ccccc2Br)oc2ccc(S(=O)(=O)N3CCCCCC3)cc12	.	.	0%	.	.	-2%
COc1cc(/C=C/C(=O)c2ccc(O)cc2O)ccc1O	.	-3%	.	68*	32*	.
Cc1ccc(-n2ncc3c(Nc4ccc(Oc5ccccc5)cc4)ncnc32)c(C)c1	.	.	12%	.	.	-7%
CC(C)Sc1nc(SCC(=O)NCc2ccco2)c2c3c(sc2n1)COC(C)(C)C3	4%	0%	28µM*	183*	93*	2%
O=C(Nc1ccc(OC(=O)c2ccco2)cc1)c1ccco1	14µM*	-6%	-9%	32*	18	2%
CSCC[C@H](N)C(=O)N[C@@H](C)C(=O)NCC(=O)N[C@@H](CCCN=C(N)N)C(=O)N[C@@H](CO)C(=O)NCC(=O)N[C@@H](CC(=O)O)C(=O)N[C@@H](CO)C(=O)N[C@@H](CC(=O)O)C(=O)N[C@@H](CCC(=O)O)C(=O)N[C@@H](CC(=O)O)C(=O)N[C@@H](CC(C)C)C(=O)N[C@@H](CC(C)C)C(=O)N[C@@H](CCCCN)C(=O)N[C@@H](C)C(=O)N[C@H](C(=O)O)C(C)C	.	0%	.	-10	-8	.
Cc1cccc(OCCn2nnc3ccccc32)c1C	4%	4%	-1%	.	42*	-3%
COc1ccc(-n2nc(C(=O)N(C)C)nc2-c2ccccc2)cc1	-6%	5%	21%	-6	-1	-2%
COc1cccc(C(=O)C(C#N)=C(SC)SC)c1	11%	0%	13µM*	16	8	-1%
Cc1cnc(NC(=O)CSc2nnc(C)n2N)s1	-1%	0%	-8%	11	-2	1%
CCOc1ccc2nc(SC3CC(=O)N(c4ccc(C)cc4)C3=O)sc2c1 (stereo not drawn)	2%	6%	10%	-5	2	0%
CCc1ccc(CNC(=O)c2cnc3c(C)cccn3c2=O)cc1	.	.	-4%	.	.	0%
CC1(C)NC(=O)N(CC(=O)OCC(=O)N2CCN(S(=O)(=O)c3ccccc3)CC2)C1=O	.	.	1%	.	.	1%
CCC(=O)Nc1cnc(NC(=O)c2cccc(F)c2)cc1C	20µM*	-1%	-15%	66	18	-16%
COc1ccccc1NC(=O)NC1CCCCCCC1	-4%	.	2%	35	14	1%
